Source: PubChem
The full list was thinned out, with hits kept by preference.
Cruzain inh Det: qHTS Assay for Promiscuous and Specific Inhibitors of Cruzain (with detergent); Cruzipain (Trypanosoma cruzi), P25779; purified cruzain, Z-FR-AMC fluorescence, 0.01% Triton; Potency, µM, for the others: max response, negative = inhibition, usual class: inhibitors; 0.43% of 200,000 active; AID 1478, 2009;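 note: potency is the fitted concentration of half-maximal effect; plate controls were neutral wells for no effect and buffer without enzyme for full effect; nearly all actives have a fitted effect of over 40% in size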
Target sequence (P25779 123-467 limits assumed): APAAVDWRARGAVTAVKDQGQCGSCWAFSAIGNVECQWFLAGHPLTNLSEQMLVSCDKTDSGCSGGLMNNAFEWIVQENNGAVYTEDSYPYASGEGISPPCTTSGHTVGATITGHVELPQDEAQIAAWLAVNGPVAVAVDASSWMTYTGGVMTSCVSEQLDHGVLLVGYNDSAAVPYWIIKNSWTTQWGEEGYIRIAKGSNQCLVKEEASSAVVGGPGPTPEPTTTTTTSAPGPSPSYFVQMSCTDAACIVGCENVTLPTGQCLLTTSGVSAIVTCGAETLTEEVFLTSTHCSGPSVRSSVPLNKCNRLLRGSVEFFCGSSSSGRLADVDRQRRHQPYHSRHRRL
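Cruzain (1.5 nM) preincubated 15 min at RT with compound in 100 mM sodium acetate pH 5.5, 5 mM DTT, 0.01% Triton X-100. Reaction started with 2 uM Z-FR-AMC; AMC fluorescence (ex 360/em 450 nm) change over 60 s gave rate.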
NS1 function inh: qHTS Assay for Inhibitors of Influenza NS1 Protein Function. Potency, µM (doses to about 46.1 µM), for inactives: at the highest dose activity, positive = more growth. 0.4% of 270,000 active; calls by dose curve; note: potency is the fitted concentration of half-maximal effect; actives are rising curves; nearly all actives have a fitted effect of over 50% in size
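Compounds were scored for reversing the slow growth caused by influenza A NS1 in S. cerevisiae, measured by optical density at 600 nm. Assay medium contained 2% galactose at pH 6.0; NS1-free yeast of the same strain were the positive control.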
Cruzain inh noDet: qHTS Assay for Promiscuous and Specific Inhibitors of Cruzain (without detergent); Cruzipain (Trypanosoma cruzi), P25779; purified cruzain, Z-FR-AMC fluorescence, no detergent; Potency, µM, for the others: max response, negative = inhibition, actives largely listed as inhibitors; 2.3% of 200,000 active; AID 1476, 2009;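 note: potency is the fitted concentration of half-maximal effect; plate controls were enzyme without inhibitor for no effect and buffer without enzyme for full effect; nearly all actives have a fitted effect of over 40% in size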
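Detergent-free condition (0.00005% Triton X-100) in acetate buffer pH 5.5 with DTT. 1.5 nM enzyme and compound were pre-mixed 15 min, then 2 uM Z-FR-AMC substrate added; reaction progress from fluorescence change between first and third reads (60 s).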
NS1 inh valid: Assay for Inhibitors of Influenza NS1 Protein Function: Hit Validation; activity change, negative = inhibition, % at 32.9 µM; influenza NS1 function cell assay, 15-point titration; shares compounds with NS1 function inh; 1,400 tested, under 10 active; calls by dose curve; note: 0% is about no effect
Flu PR8 replic: Assay for Inhibitors of Influenza NS1 Protein Function: Influenza virus replication assay in MDCK cells infected with virus A/PR/8/34. shares compounds with NS1 function inh. MDCK infected influenza A/PR/8/34, virus titer TCID50; active compounds read low. virus titer (log TCID50), log10 TCID50 at 5 µM. 30% of 95 active; call rule not given here
Numbers without * were called inactive; ? = inconclusive; · = not tested or not shown. Unless noted, calls come from the whole dose curve; as a rule, active = well fitted curve in the direction sought with a large enough effect; inconclusive = small, poorly fitted or top-dose-only effect, or another doubt; inactive = no such curve, though single readings can be large; an effect the other way counts as inactive or inconclusive.

SMILES | Cruzain inh Det | NS1 function inh | Cruzain inh noDet | NS1 inh valid | others
O=C(NNC(=O)c1ccncc1)c1ccncc1 | 1.4% | 1.4% | 4.7% | ·
COc1cc(C(CC(=O)Nc2ccc(Br)cn2)N2Cc3ccccc3C2=O)cc(OC)c1OC (configuration not stated) | -10.0% | · | -4.8% | ·
Cc1ccc(CN2CCCn3nc(C(=O)NCCc4ccccc4Cl)cc3C2=O)cc1 | -3.2% | · | -3.5% | ·
CCCCNC(=O)c1cccc(-n2cnc3cccnc32)c1C | -1.6% | · | 5.7% | ·
CCOC(=O)c1cc(NC(=O)c2ccccc2)c(=O)n2c1oc1ccc(Cl)cc12 | -2.7% | · | 5.8% | ·
O=C(/C=C/c1ccc(Cl)c([N+](=O)[O-])c1)Nc1cccc(NC(=O)c2ccco2)c1 | -7.8% | 17.8µM* | ? | 8.1
COC(=O)N/N=C/c1c(C)c(C(=O)c2ccc(F)cc2)n2ccccc12 | 0.1% | 9.8% | -5.1% | ·
Cc1cc2cc(CNC(=O)c3ccc(S(=O)(=O)N(C)C)cc3)ccc2n1C | -6.7% | 11.2µM* | -22.9% | 25.4
Cc1cc2cc(CNC(=O)c3ccc(S(=O)(=O)N4CCOCC4)cc3)ccc2n1C | -5.3% | 11.2µM* | -13.9% | -0.1
CCCN(CCC)CC(O)Cn1cc(/C=C/C(=O)c2ccc(OCC)cc2)c2ccccc21 (configuration not stated) | -8.6% | · | 0.3% | ·
COc1ccc(/C(C)=N\NS(C)(=O)=O)c(OC)c1 | -1.0% | ? | -4.3% | -3.5
O=C(NNC(=O)c1ccc(Br)cc1)c1ccncc1 | · | ? | · | 3.1
Cc1cccc(Nc2nnc(C)c(=O)n2N)c1 | 1.2% | 17.8% | -0.3% | ·
O=C(Cn1c(=O)oc2ccccc21)N1CCCCC1 | 10.6% | 6.9% | 13.0% | ·
COC(=O)c1ccc(C2C(C(=O)Nc3ccc(C)cc3C)=C(C)Nc3ncnn32)cc1 (configuration not stated) | 4.7% | 22.4µM* | -2.8% | 1.2
CN(Cc1ccccc1)c1ccc(C(CC(N)=O)NC(=O)c2ccc(Br)cc2)cc1[N+](=O)[O-] (configuration not stated) | · | 5.01µM* | · | ?
Cn1c(=O)c2c(nc(-c3ccccc3)n2C)n(Cc2ccccc2)c1=O | -2.0% | 2.3% | 20.5% | ·
Cc1cc2cc(CNS(=O)(=O)c3ccc4ccccc4c3)ccc2n1C | -2.7% | 10µM* | 25.1µM* | -22.4
c1ccoc1 | -1.2% | · | -5.0% | ·
COc1ccc(Nc2oc(/C=C/c3ccccc3OC)nc2C#N)cc1 | -1.5% | · | ? | ·
Cc1cc(NC(=O)CSc2nc3cc4c(cc3c(=O)n2CCc2ccccc2)OCO4)no1 | 2.0% | 12.6µM* | ? | -0.1
CCc1ccc(N=C2NC(=O)/C(=C/c3ccc(OCC(=O)O)cc3)S2)cc1 | · | 10.2% | · | ·
CCOc1ccc(NC(=O)Cn2cnc3sc(C)c(S(=O)(=O)N4CCN(c5ccccc5OC)CC4)c3c2=O)cc1 | -4.1% | · | ? | ·
Cc1cccc(OCCCC(=O)Nc2ccc(S(N)(=O)=O)cc2)c1C | -4.3% | 20.4% | ? | ·
FC(F)(F)c1cnc(Sc2nnc(-c3cccs3)n2CC2CCCO2)c(Cl)c1 (configuration not stated) | 1.4% | 7.2% | -9.6% | ·
SMILES | Cruzain inh Det | NS1 function inh | Cruzain inh noDet | NS1 inh valid | others
Cc1cccc2sc(NNC(=O)c3ccc(S(=O)(=O)N4CCc5ccccc5C4)cc3)nc12 | 11.8% | 12.6µM* | 7.94µM* | ?
CCOC(=O)C1(Cc2cccc(OC)c2)CCCN(C(=O)CCN2CCCO2)C1 (configuration not stated) | · | ? | · | -14.7
O=c1cc(-c2ccc(O)c(-c3c(O)cc(O)c4c(=O)cc(-c5ccc(O)cc5)oc34)c2)oc2cc(O)cc(O)c12 | -12.6% | 10µM* | -11.6% | 25.9
C/C(N)=C(/C#N)C(=O)CSc1n[nH]c(-c2ccccc2Br)n1 | 0.4% | 3.98µM* | 4.5% | -0.5
Cc1cc2cc(CNC(=O)Nc3cccc(Cl)c3)ccc2n1C | 2.1% | ? | 12.6µM* | 16.3
COc1ccc(-c2[nH]c(-c3ccc(O)cc3)nc2-c2ccccc2)cc1 | -12.2% | · | -0.3% | ·
N#CCC(=N)N1CCN(c2ccccc2)CC1 | -2.6% | -0.2% | -4.3% | ·
CCOc1cc(/C=C2\SC(=Nc3ccccc3)N(c3ccccc3)C2=O)ccc1OCC(=O)O | -19.6% | ? | ? | -34.9
C=C(C)C(O)/C=C/c1ccc(Br)cc1 (configuration not stated) | -2.0% | · | -0.7% | ·
CCOc1ccccc1C(=O)OCC(=O)Nc1ncc(C(F)(F)F)cc1Cl | 0.2% | -3.5% | -2.5% | ·
C[C@@H](O)CN(CCN(C[C@@H](C)O)C[C@@H](C)O)C[C@@H](C)O.O=[N+]([O-])O.[Cu] | 3.3% | -2.6% | 10.4% | ·
Cc1cnc(C(=O)OCC(=O)Nc2ccc(Cl)cc2)cn1 | 0.4% | -12.1% | -2.0% | ·
Cc1c(OC(C)C(=O)N[C@H](C(=O)O)c2ccccc2)ccc2c3c(c(=O)oc12)CCCC3 (some centres not stated) | · | 10µM* | · | -5.4
O=C1N/C(=N/N=C/c2ccccc2)SC1(c1ccccc1)c1ccccc1 | 0.9% | 14.1µM* | 3.98µM* | 2.2
CC(C)[C@@H](CC(=O)N[C@@H]1CCCC[C@H]1C(=O)N[C@H](CC(=O)N[C@@H](CCC(=O)O)CC(=O)O)Cc1c[nH]c2ccccc12)NC(=O)C[C@H](Cc1ccccc1)NC(=O)[C@@H]1CNCC[C@H]1N | 0.4% | · | -1.8% | ·
O=C(Cn1nc(Cc2cccnc2)c2ccccc2c1=O)Nc1cccc(C(F)(F)F)c1 | -5.7% | · | 7.0% | ·
O=C(NCc1ccc2c(c1)OCO2)C1CCN(S(=O)(=O)N2CCCCC2)CC1 | -3.2% | -13.5% | -1.3% | ·
O=C(Cc1c(F)cccc1Cl)OCN1C(=O)c2ccccc2C1=O | · | 2.24µM* | · | -6.4
Cc1ccccc1-c1noc(-c2cc(C(C)C)[nH]n2)n1 | -8.2% | · | 1.0% | ·
Cc1[nH][nH]c(=O)c1C(c1c(C)[nH][nH]c1=O)c1cn(Cc2cccc3ccccc23)c2ccccc12 | 1.9% | 12.6µM* | -0.4% | -11.1
Cc1sc(NC(=O)c2cccs2)nc1-c1ccccc1 | -7.6% | -9.2% | 1.9% | ·
COc1cccc(C(=O)Nc2nc(-c3ccc(S(=O)(=O)N4CCOCC4)cc3)cs2)c1 | 0.4% | -2.5% | ? | ·
